About 79,000 compounds went through this panel and 15% of them were active in at least one assay; those are over-represented in the sample as a whole. A number with no mark means an inactive call. Active and inactive are the calls of the source. Cut-off read from the data, not from the text of the source: active = growth inhibition above about 70%; inactive = the rest.

Assay [1] in a line: NCI Yeast Anticancer Drug Screen. Data for the rad50 strain (AID 155).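 Note: 0% = growth of vehicle-only cultures of the same strain.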 The following applies: S. cerevisiae rad50 strain growth inhibition; at 50.0 µM; stronger effect = higher value. In outline: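 Readout: growth inhibition relative to vehicle-treated cultures. Compound exposure was carried out in a genetically defined yeast strain deficient in DNA damage repair.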
Assay [2] in a line: NCI Yeast Anticancer Drug Screen. Data for the mec2-1 strain (AID 157). The following applies: S. cerevisiae mec2-1 strain, at 50.0 µM, stronger effect = higher value. In outline:
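Vehicle-treated cultures served as reference for growth inhibition of compound-exposed mec2-1 yeast.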

Assay [3] can be described thus: NCI Yeast Anticancer Drug Screen. Data for the sgs1 mgt1 strain (AID 161).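 Note: 0% = growth of cultures given vehicle only.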 The following applies: S. cerevisiae sgs1 mgt1 strain, at 50.0 µM, stronger effect = higher value. In outline:
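Mutant yeast exposed to compound; growth scored against vehicle-only wells.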

Assay [4] in a line: NCI Yeast Anticancer Drug Screen. Data for the cln2 rad14 strain (AID 165).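 Note: 0% = growth equal to vehicle treated cultures.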 The following applies: S. cerevisiae cln2 rad14 strain, at 50.0 µM, stronger effect = higher value. In outline: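 Each compound was tested on cln2 rad14 yeast. Inhibition of growth was calculated against vehicle-exposed controls.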
The nature of assay [5]: NCI Yeast Anticancer Drug Screen. Data for the bub3 strain (AID 167). The following applies: S. cerevisiae bub3 mutant strain, at 50.0 µM, stronger effect = higher value. In outline:
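Readout: yeast growth inhibition, expressed relative to vehicle-only wells. The test organism is a mutant strain from a panel with lesions in DNA repair or checkpoint genes.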

Assay [6] can be described thus: NCI Yeast Anticancer Drug Screen. Data for the mlh1 rad18 strain (AID 175). The following applies: S. cerevisiae mlh1 rad18 strain growth inhibition; at 50.0 µM; stronger effect = higher value. In outline:
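Vehicle-treated cultures served as the reference for growth inhibition in a yeast strain carrying DNA damage repair alterations exposed to each compound.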

On to `COc1ccc(OC)c(N2C(=O)C(=O)C(C(C)=O)C2=O)c1` (stereo not given), for which the growth inhibition in assay [1] is 27.7%; in assay [2], -1.95%; in assay [3], 7.15%; in assay [4], 25.1%; in assay [5] it was 7.65%; in assay [6] it was 16.5%.

For the compound `Cc1nc2cccc3ccc4cc5ccccc5c1c4c32`, the growth inhibition is 69.6% in assay [1]; 12.7% in assay [2]; 16.1% in assay [3]; 7.3% in assay [4]; 25.9% in assay [5]; 14.9% in assay [6].

Consider `N#CCCSC(=S)C(C#N)C(=N)c1ccccc1` (stereo not given), for which the growth inhibition in assay [1] is 13.2%; in assay [2] it was 2.25%; in assay [3], 14.2%; in assay [4] it was 1.5%; in assay [5], -18.9%; in assay [6], 10.3%.

For `NNC(=O)C(=O)NN=C(C(Cl)(Cl)CO)C(Cl)(Cl)CO`, the growth inhibition is 18.9% in assay [1]; -0.65% in assay [2]; 15.1% in assay [3]; 14.1% in assay [4]; 22.3% in assay [5]; 20.4% in assay [6].

On to `CC1=C(C(=O)NCc2ccccc2)C(c2ccc([N+](=O)[O-])cc2)C(C(=O)NCc2ccccc2)=C(C)N1`, for which the growth inhibition in assay [1] is -10.6%; in assay [2] it was -15.2%; in assay [3], 1.5%; in assay [4], 4.4%; in assay [5], -4.8%; in assay [6] it was -23.8%.

Take `C[C@H](CCC(=O)O)[C@H]1CC[C@H]2[C@@H]3CC[C@@H]4C[C@H](O)CC[C@]4(C)[C@H]3CC[C@]12C`: the growth inhibition in assay [1] is 40%; in assay [2], 31.4%; in assay [3], 10%; in assay [4] it was 0.75%; in assay [5], 25.8%; in assay [6], 23.6%.

As to `Cc1cccc(C)c1OC(=O)/C=C/c1ccccc1`, the growth inhibition in assay [1] is 31.3%; in assay [2], -10.5%; in assay [3], 33%; in assay [4], -11.2%; in assay [5] it was -11.8%; in assay [6], 1.05%.

For `Cc1nc(-n2nc(-c3ccccc3)cc2-c2ccccc2)sc1C(=O)CC(=O)C(=O)Nc1ccc(Cl)c(Cl)c1`, the growth inhibition in assay [1] is 6.15%; in assay [2] it was -5.55%; in assay [3], 24.6%; in assay [4], 13.8%; in assay [5], 48.5%; in assay [6], 24.8%.

As for `OCC1c2ccccc2C(CO)c2c1ccc1ccccc21` (stereo not given), the growth inhibition in assay [1] was -0.3%; in assay [2], -2.3%; in assay [3], -7.1%; in assay [4], 11.1%; in assay [5], -9.15%; in assay [6], 4.45%.

As to `O=c1[nH]c(Nc2cccc(Br)c2)nc2nc[nH]c12`, the growth inhibition in assay [1] is -53.2%; in assay [2], -8.65%; in assay [3], -23.9%; in assay [4] it was -45.4%; in assay [5], -5.9%; in assay [6], -37.5%.

Regarding `CC(C)(C)OC(=O)[N+](=N)C(=O)C1CCC(=O)N1C(=O)OCc1ccccc1` (stereo not given), the growth inhibition in assay [1] is -27.7%; in assay [2] it was -33.6%; in assay [3], -23.4%; in assay [4], -11.4%; in assay [5] it was -1.9%; in assay [6], -20%.

For `CC(=O)Oc1cccc(O)c1`, the growth inhibition in assay [1] was -1.55%; in assay [2], -3.65%; in assay [3], -15.2%; in assay [4], -22.5%; in assay [5], -4.15%; in assay [6], 3%.

Turning to `CCOC(=O)C/C(C(=O)O)=C(\C)c1ccc2ccccc2c1`, the growth inhibition in assay [1] is -10.4%; in assay [2], 18.1%; in assay [3] it was 20.9%; in assay [4], 1.15%; in assay [5] it was -2.25%; in assay [6], -0.85%.

`CC(=O)NC(C)c1ccc2ccccc2c1` (stereo not given): the growth inhibition in assay [1] is -5.4%; in assay [2] it was 14.8%; in assay [3], 1.8%; in assay [4] it was 7.55%; in assay [5] it was -8.5%; in assay [6], 11.4%.

`CC[O-].CC[O-].O=C([CH-]C(=O)c1ccccc1)CCCCCCCCC(=O)[CH-]C(=O)c1ccccc1.[Ti+4]`: the growth inhibition in assay [1] is -37.5%; in assay [2], -22.3%; in assay [3] it was 5.1%; in assay [4] it was 13.2%; in assay [5] it was 2.85%; in assay [6] it was 0.5%.

For the compound `CCOC(=O)Nc1ccc(NC(C)=O)cc1`, the growth inhibition in assay [1] is 2.45%; in assay [2], 0.65%; in assay [3], 1.3%; in assay [4], -62.7%; in assay [5], -23.8%; in assay [6], -22.6%.

For `N#CC/C(C#N)=C/OC(=O)c1ccc(Cl)cc1`, the growth inhibition in assay [1] is 12.2%; in assay [2], -4.5%; in assay [3], -13.3%; in assay [4], -33.5%; in assay [5], -17.9%; in assay [6], -7.15%.

With `CC(=O)OCC1OC(c2ccccc2)C/C(=N/O)C1OC(C)=O` (stereo not given), the growth inhibition in assay [1] was 90.8% (active); in assay [2] it was 98.5% (active); in assay [3], 97.8% (active); in assay [4] it was 96.8% (active); in assay [5] it was 87.8% (active); in assay [6], 97.7% (active).

As for `CS(=O)(=O)OCC1C2CCC(CC2)C1COS(C)(=O)=O` (stereo not given), the growth inhibition in assay [1] was 4.5%; in assay [2], 17.3%; in assay [3], 10.2%; in assay [4] it was -15.8%; in assay [5], -13.2%; in assay [6] it was -11.5%.

Take `CC[N+](CC)(CC)C[Si](C)(C)C`: the growth inhibition is 5.05% in assay [1]; 5.7% in assay [2]; 12.1% in assay [3]; 2.4% in assay [4]; 12% in assay [5]; -6% in assay [6].

The values above are taken from PubChem BioAssay (NCI).
